Calls of active or inactive are those of the source. Unless noted, the rule behind the calls is not given here.

Test [1] is described as follows: compounds binding Alexa647 anti-His antibody – biochemical, small-molecule microarray, 635 nm fluorescence, artefact control for SMM control protein annotation, primary screen (AID 1128).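 Note: score merges feature fluorescence with signal-to-noise for each printed compound spot.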 The settings on record: higher = more signal.
Test [2] concerns Human papillomavirus type 1a E7 protein (residues 1-88). Put plainly: HPV1a E7 small-molecule binders, primary screen, biochemical, small-molecule microarray, residues 1-88, 635 nm (AID 1129). To be noted: small-molecule microarray binding, fluorescence 635 nm; higher = more signal.
For test [3], the target named is Focal adhesion kinase 1 (Homo sapiens) (UniProt Q05397). The test can be described thus: PTK2 protein binding on printed compound slides – biochemical, small-molecule microarray, 635/667 nm fluorescence, BSA, DTT, primary screen (AID 1130).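 Note: composite of spot emission at 667 nm and signal to noise over triplicate slides.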 To be noted: 635 nm fluorescence, higher = more signal.
Sequence of Focal adhesion kinase 1 (Homo sapiens) (Q05397 whole entry, looked up): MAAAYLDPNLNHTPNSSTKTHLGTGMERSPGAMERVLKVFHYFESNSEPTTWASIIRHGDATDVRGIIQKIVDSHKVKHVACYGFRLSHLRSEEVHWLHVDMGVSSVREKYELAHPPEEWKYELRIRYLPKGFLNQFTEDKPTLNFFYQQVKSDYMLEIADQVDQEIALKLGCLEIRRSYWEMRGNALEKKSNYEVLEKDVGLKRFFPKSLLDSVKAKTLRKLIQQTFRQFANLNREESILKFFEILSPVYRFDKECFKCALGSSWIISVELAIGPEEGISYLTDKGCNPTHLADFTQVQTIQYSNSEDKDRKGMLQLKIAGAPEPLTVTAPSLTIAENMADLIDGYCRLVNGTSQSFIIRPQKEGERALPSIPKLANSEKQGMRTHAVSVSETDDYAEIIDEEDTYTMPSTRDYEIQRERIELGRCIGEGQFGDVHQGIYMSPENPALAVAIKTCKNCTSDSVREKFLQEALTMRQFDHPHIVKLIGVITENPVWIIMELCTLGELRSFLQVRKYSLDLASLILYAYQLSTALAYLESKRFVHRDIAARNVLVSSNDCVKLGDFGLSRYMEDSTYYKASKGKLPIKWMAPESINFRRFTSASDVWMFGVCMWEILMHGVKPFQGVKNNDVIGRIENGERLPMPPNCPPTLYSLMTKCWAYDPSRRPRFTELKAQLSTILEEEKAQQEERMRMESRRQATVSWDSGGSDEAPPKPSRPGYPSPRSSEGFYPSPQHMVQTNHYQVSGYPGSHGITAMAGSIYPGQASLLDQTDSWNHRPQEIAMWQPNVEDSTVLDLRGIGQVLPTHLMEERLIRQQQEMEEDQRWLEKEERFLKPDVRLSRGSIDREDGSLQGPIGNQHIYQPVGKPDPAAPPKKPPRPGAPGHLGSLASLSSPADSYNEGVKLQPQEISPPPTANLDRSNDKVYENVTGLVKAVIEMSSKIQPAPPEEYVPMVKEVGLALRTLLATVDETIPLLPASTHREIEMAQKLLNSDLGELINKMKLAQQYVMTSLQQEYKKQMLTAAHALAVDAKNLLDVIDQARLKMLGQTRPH
The test system of test [4] is Fibrinogen (Alexa647-labelled). Put plainly: Alexa647-fibrinogen binding to printed small molecules – biochemical, small-molecule microarray, 635/667 nm fluorescence, artefact control for SMM control-protein annotation, profiling panel (AID 1131).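 Note: z-score merges 667 nm fluorescence with per-spot signal-to-noise over triplicate slides.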 To be noted: fibrinogen-A647 binding fluorescence, higher = more signal.
Test [5] deals with Follistatin (Homo sapiens) (UniProt P19883). Put plainly: FST protein binding to printed compounds – biochemical, small-molecule microarray, 635/667 nm fluorescence, primary screen (AID 1132). To be noted: 635 nm fluorescence, higher = more signal.
Sequence of Follistatin (Homo sapiens) (P19883 whole entry, looked up): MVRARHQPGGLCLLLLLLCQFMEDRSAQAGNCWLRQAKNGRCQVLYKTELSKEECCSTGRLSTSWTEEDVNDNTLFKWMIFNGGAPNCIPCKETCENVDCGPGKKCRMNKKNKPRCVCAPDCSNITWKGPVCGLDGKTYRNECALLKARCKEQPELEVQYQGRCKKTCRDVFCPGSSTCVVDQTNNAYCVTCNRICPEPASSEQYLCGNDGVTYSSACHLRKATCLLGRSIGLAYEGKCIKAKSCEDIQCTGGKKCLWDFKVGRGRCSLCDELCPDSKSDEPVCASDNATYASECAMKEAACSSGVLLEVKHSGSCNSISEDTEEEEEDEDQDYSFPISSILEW
Test [6] addresses Fibroblast growth factor 2 (Homo sapiens) (UniProt P09038). Put plainly: basic fibroblast growth factor binding to printed compounds – biochemical, small-molecule microarray, 635/667 nm fluorescence, primary screen (AID 1133). To be noted: FGF2, fluorescence 635/667, higher = more signal.
Test [7] is described as follows: JC-1 mitochondrial potential readout, lung cancer cells – cell-based, A549, JC-1 fluorescence, basal, 24 h, 100 nL, profiling panel (AID 1138).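 Note: A549 lung adenocarcinoma cells under basal conditions with no added stimulus; test concentration not given here.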 The settings on record: higher = more signal.
The subject of a further test is Lefty1. Put plainly: Lefty1 protein binding to printed compounds – biochemical, small-molecule microarray, 635/667 nm fluorescence, primary screen (AID 1139). The settings on record: fluorescence 635/667, higher = more signal.
Test [8] deals with wheat germ agglutinin (Triticum aestivum), Alexa647-labelled. Put plainly: Alexa647-WGA lectin binding to printed small molecules – biochemical, small-molecule microarray, 635/667 nm fluorescence, artefact control for SMM control-protein annotation, profiling panel (AID 1140).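 Note: score merges 667 nm feature emission with signal to noise over triplicate slides.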 The settings on record: WGA-A647 binding, 635 nm fluorescence, higher = more signal.
In test [9] the target is Luciferin 4-monooxygenase (Photinus pyralis) (UniProt P08659). The test can be described thus: inhibition of purified Photinus pyralis luciferase – biochemical, luminescence, purified enzyme, 2006 set, primary screen (AID 1141).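 Note: cell-free assay with purified firefly luciferase at 100 ng per well in PBS; test concentration not given here.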 The settings on record: purified firefly luciferase, SteadyGlo luminescence, 30 min; higher = more signal, called active from +8 up or from −8 down.
Sequence of Luciferin 4-monooxygenase (Photinus pyralis) (P08659 whole entry, looked up): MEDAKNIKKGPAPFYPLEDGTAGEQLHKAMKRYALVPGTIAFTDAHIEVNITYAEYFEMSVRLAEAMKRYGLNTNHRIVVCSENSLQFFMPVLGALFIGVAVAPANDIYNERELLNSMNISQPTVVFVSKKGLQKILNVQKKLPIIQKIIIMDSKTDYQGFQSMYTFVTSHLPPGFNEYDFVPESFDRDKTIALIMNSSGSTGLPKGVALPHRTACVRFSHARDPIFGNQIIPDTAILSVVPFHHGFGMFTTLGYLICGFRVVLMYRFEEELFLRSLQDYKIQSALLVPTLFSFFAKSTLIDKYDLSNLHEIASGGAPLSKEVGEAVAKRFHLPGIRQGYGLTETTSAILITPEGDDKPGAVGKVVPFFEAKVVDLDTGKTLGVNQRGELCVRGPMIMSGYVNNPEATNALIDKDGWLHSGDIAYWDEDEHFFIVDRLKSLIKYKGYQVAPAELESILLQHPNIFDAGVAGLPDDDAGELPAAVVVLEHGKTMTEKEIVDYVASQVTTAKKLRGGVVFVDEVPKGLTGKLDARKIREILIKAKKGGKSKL

Test [10] concerns Wnt5a (protein binding on small-molecule microarray). Put plainly: small molecules binding Wnt5a protein – biophysical, small-molecule microarray, 635/667 nm fluorescence, primary screen (AID 1142).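 Note: fluorescence read at 667 nm with signal to noise per printed feature.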 The settings on record: 635 nm fluorescence, higher = more signal.
Test [11] can be described thus: ATP-based viability of Huh7 replicon cells – cell-based, CellTiter-Glo luminescence, basal, 48 h, cytotoxicity control for HCV replication inhibitor project, primary screen (AID 1143).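 Note: Huh7 hepatoma cells carrying a hepatitis C replication reporter with no stimulus; test concentration not given here.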 The settings on record: higher = more signal, called active from +8 up or from −8 down. A general note: In antiviral work, replicon cells carry a viral genome segment that copies itself.

Test [12] in a line: Pseudomonas biofilm growth suppression – PAO1 strain, BacTiter-Glo luminescence, LB-PBS, primary screen (AID 1144). The settings on record: P. aeruginosa PAO1 biofilm, 12 h, higher = more signal.
Test [13] in a line: basal CRE-LacZ reporter activity in PC12 – cell-based, unstimulated, primary screen (AID 1145). The settings on record: no forskolin, luminescence, 4.5 h, higher = more signal, called active from +8 up or from −8 down.
Test [14] is described as follows: forskolin-driven CRE-LacZ activity in PC12 – cell-based, CRE-LacZ reporter, forskolin-stimulated, primary screen (AID 1146).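 Note: PC12 cells with 6xCRE LacZ reporter stimulated by forskolin 10 µM; beta-galactosidase reporter signal reflecting CREB driven transcription.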 To be noted: luminescence, 4.5 h, higher = more signal, called active from +8 up or from −8 down.
For test [15], the target named is Streptavidin (Streptomyces avidinii) (UniProt P22629). The test can be described thus: compounds binding control protein streptavidin – biophysical, small-molecule microarray, 635/667 nm fluorescence, artefact control for SMM compound annotation, primary screen (AID 1147).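 Note: signal reflects streptavidin binding to arrayed compounds as a control protein.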 The settings on record: higher = more signal.
Sequence of Streptavidin (Streptomyces avidinii) (P22629 whole entry, looked up): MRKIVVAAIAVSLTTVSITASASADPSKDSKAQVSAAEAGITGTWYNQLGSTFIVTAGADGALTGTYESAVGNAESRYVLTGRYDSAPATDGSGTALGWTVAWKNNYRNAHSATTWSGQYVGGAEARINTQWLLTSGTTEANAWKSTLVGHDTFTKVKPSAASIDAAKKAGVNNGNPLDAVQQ
Test [16] in a line: probe aInhba binding on compound microarray – biochemical, small-molecule microarray, 635/667 nm fluorescence, primary screen (AID 1148).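 Note: score merges 667nm spot fluorescence with signal-to-noise for antibody binding to printed compounds.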 The settings on record: higher = more signal.
The target in test [17] is Torsin-1A (Homo sapiens) (UniProt O14656). Put plainly: TOR1A wild-type binding on microarray – cell lysate, small-molecule microarray, lysate, 635/667 nm, primary screen (AID 1149). The settings on record: COS7 hTOR1A-WT lysate, 635 nm fluorescence, higher = more signal.
Sequence of Torsin-1A (Homo sapiens) (O14656 whole entry, looked up): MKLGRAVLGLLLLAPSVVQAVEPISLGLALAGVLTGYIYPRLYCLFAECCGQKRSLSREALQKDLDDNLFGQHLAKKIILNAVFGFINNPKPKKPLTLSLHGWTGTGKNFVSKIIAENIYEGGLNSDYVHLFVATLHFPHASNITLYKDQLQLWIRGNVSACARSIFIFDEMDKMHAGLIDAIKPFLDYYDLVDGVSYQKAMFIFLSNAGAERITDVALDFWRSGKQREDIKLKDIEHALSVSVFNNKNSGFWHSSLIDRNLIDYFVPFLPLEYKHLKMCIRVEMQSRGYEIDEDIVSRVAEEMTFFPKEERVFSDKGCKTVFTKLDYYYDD
Test [18] has the same target. Put plainly: torsin A mutant lysate binding on microarrays – cell lysate, small-molecule microarray, COS7 lysate, 635/667 nm fluorescence, primary screen (AID 1150).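 Note: score pools 667 nm emission and signal to noise measuring lysate protein binding.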 The settings on record: COS7 hTOR1A mutant lysate, 635 nm fluorescence, higher = more signal.
Test [19] has as its system Sonic hedgehog protein (Shh). The test can be described thus: Sonic hedgehog microarray binding compounds – biochemical, small-molecule microarray, 635/667 nm fluorescence, primary screen (AID 1151).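 Note: Shh protein binding to compounds spotted on small-molecule microarray slides; score combines spot fluorescence intensity with signal-to-noise across triplicate slides.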 To be noted: 635 nm fluorescence, higher = more signal.

Sequence of Fibroblast growth factor 2 (Homo sapiens) (P09038 whole entry, looked up): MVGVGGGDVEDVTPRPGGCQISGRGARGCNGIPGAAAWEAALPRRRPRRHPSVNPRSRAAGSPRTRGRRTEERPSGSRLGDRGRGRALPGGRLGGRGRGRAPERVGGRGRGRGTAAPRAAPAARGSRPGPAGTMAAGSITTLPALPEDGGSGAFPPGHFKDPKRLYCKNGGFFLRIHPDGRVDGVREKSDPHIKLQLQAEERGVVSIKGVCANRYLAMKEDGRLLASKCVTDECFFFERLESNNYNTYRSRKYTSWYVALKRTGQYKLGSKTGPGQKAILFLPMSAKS

Regarding `COCCOC(=O)N1C(=O)[C@@]2(c3cc(C#CC4(O)CCCCCC4)ccc31)[C@H](c1ccc(OCCO)cc1)N1[C@H](c3ccccc3)[C@H](c3ccccc3)OC(=O)[C@H]1[C@@H]2C(=O)Nc1nc2ccccc2s1`, the composite z-score was determined as 1.08 in [1]; 1.13 in [2]; 0.2 in test [3]; 0.688 in [4]; 1.27 in [5]; 1.65 in [6]. In addition, the composite z-score was found to be 1.38 in the test on Lefty1; 0.708 in [8]; 0.544 in [10]; 0.945 in test [15]; 0.134 in [16]; 0.494 with Torsin-1A (Homo sapiens) [17]. In addition, the composite z-score came to 0.734 with Torsin-1A (Homo sapiens) [18] and 1.84 in [19]. Besides, the z-score in [7] was -2.33; in test [9] it was -2.55 (inactive); in [11], -1.39 (inactive); in [12] it was 0.3 (inactive); in [13] it was -0.337 (inactive); in [14] it was 0.138 (inactive).

On to `C=C(/C(=C/C[C@@H](OC(=O)c1ccncc1)c1cccc(OCCO)c1)c1cnc2ccccc2c1)C(C)C`, for which the composite z-score in test [1] turned out to be 0.787; in [2], 1.09; in test [3], 0.329; in test [4] it was 0.807; in [5], 1.42; in test [6], 2.01. Moreover, the composite z-score stood at 1.2 in the test with Lefty1; 1.29 in test [8]; 0.782 in test [10]; 1.62 in [15]; 0.0422 in [16]; 0.199 with Torsin-1A (Homo sapiens) [17]. For the same compound, the composite z-score in the test with Torsin-1A (Homo sapiens) [18] is 0.128; in test [19], 2. Moreover, the z-score in test [7] was 1.02; in test [9], -1.47 (inactive); in test [11], -2.31 (inactive); in test [12], -0.454 (inactive); in test [13], 1.69 (inactive); in test [14] it was 0.628 (inactive).

For the compound `COc1cc(NN2C(C(O)C3CCCCC3)C=CC3C(=O)N(c4ccccc4)C(=O)C32)cc(OC)c1OC` (stereo not given), the composite z-score was 1.96 in [1]; 1.26 in test [2]; 0.724 in test [3]; 0.964 in test [4]; 0.459 in test [5]; -0.776 in [6]. The composite z-score in the test with Lefty1 was -0.175; in [8], 1.23; in [10], 0.316; in test [15], 0.775; in [16], 0.121; with Torsin-1A (Homo sapiens) [17] it was -0.224. Moreover, the results for the composite z-score (with Torsin-1A (Homo sapiens) [18]; in test [19]) were 0.335 and -0.686, respectively. In addition, the z-score in test [7] was -0.0727; in [9] it was -0.45 (inactive); in test [11] it was -2.88 (inactive); in test [12], -0.408 (inactive); in test [13], 0.436 (inactive); in [14], -0.0678 (inactive).

As to `CCOC(=O)C1=CC[C@@H](c2ccccc2)N(S(=O)(=O)c2ccc(C)cc2)[C@H]1c1cccc(OC)c1`, the composite z-score is 0.741 in [1]; 1.15 in test [2]; -0.0106 in test [3]; 0.669 in test [4]; 0.76 in test [5]; 0.356 in test [6]. Further, the composite z-score was -0.245 in the test on Lefty1; 0.773 in [8]; -0.134 in [10]; 0.717 in test [15]; 0.135 in test [16]; 0.4 with Torsin-1A (Homo sapiens) [17]. For the same compound, the composite z-score with Torsin-1A (Homo sapiens) [18] is 0.314; in [19], -0.176. For the same compound, the z-score in test [7] is 1.96; in test [9], 1.56 (inactive); in [11], -2.97 (inactive); in test [12] it was 0.966 (inactive); in test [13] it was -0.424 (inactive); in test [14], 0.576 (inactive).

For the origin of these results see PubChem BioAssay.
